Screen size: about 53,000 sequences; about 3,700 (7%) were called active.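 How the source made its calls: active means gene knockdowns whose robust z-score for IL-1 alpha signal is at least 2 or at most -2, so actives lie on both sides; inactive means the rest.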 The full list was thinned out, with actives kept by preference.
Assay: Components of the Cytosolic LPS Sensing Pathway: Gene Identification via Genome-wide siRNA Screen
Details: RAW264.7 macrophages, IL-1a HTRF, actives lie on both sides, screened at 100 nM (by protocol), cells primed 5 h with Pam3CSK4 first
Text: Non-canonical inflammasome activation by cytosolic LPS is a critical component of the host response to Gram-negative bacterial infection, however we lack a comprehensive understanding of the cellular processes that control this pathway. Here we describe a genome-wide siRNA screen to identify genes regulating the mouse macrophage IL-1 alpha response to cytosolic LPS.
RAW264.7 cells were maintained in complete DMEM media, comprising DMEM with 4.5 g/L glucose, 10% FBS (Gemini Bio-Products, West Sacramento, CA), 2 mM Glutamine (Lonza) and 20 mM HEPES (Lonza), hereafter complete DMEM.
The RNAi screen was conducted in 384-well format using the Ambion Silencer Mouse Genome siRNA Library (#4391425), which consists of three unique, nonoverlapping, nonpooled siRNAs for each of 17,000 gene targets. siRNA reagents ([…]) were stamped into 384-well white flat-bottom microplates (Corning, 3570) using a Velocity11 VPrep liquid handling system (Agilent) integrated into a BioCel robotic platform (Agilent) in columns 1-22, leaving columns 23-24 empty for negative (Ambion, Negative control #1) and positive (mouse Casp4) controls, respectively. The median value of each plate's negative control column was used to normalize sample wells, and the positive control was used to assess transfection efficiency and assay performance.
Lipofectamine RNAiMAX Transfection Reagent ([…]; Invitrogen) was added in […] serum-free, antibiotic-free media to plate wells using a Thermo Scientific Matrix WellMate and Microplate Stacker. Plates were incubated for 45 min at room temperature to allow for the sufficient formation of siRNA-lipid complexes. Cells were seeded at a density of 1x10^4 cells per well in 20 microL media containing 20% (vol/vol) FBS without antibiotics. The final concentration of siRNA in each well was 100 nM. Cells were cultured for 48h at 37 degrees C in 5% CO2 before addition of […] of TLR ligand Pam3CSK4 for 5 hours. The medium was then removed, replaced with […] growth media and cell were transfected with […] of LipidA and TransIT-TKO (Mirus) for 24 hour. At the end of the LipidA treatment, […] of supernatant was transferred to a 384 Greiner Bio-one non-binding low volume plate and […] of IL-1a HTRF reagent (Cisbio, 62MIL1APEH) was added and incubated at room temperature overnight. The plates were read on an EnVision plate reader (PerkinElmer). Cell viability was measured by adding 20ul Cell Titer Glo to the original plate and running a luminescence read on the EnVision. The quantified IL-1a signal for each siRNA gene-targeted well was divided by the median of the negative control wells and multiplied by 100 to achieve a negative control normalized value for each well/siRNA. This normalized value was then used to generate a robust z-score by first taking the log of each value and then by subtracting the median and dividing by the […].

z-score, active:
GGCACAUUCAUAGAACAAGTT against Znrd1as 2.01
GGAGCUCGAAAAAUUUCAATT against Igfl3 2.13
GGCUUUGAGAGGAACACCATT against Sh2d4b -2.49
GUCACUGAAUUUCUCCUCUTT against Olfr104-ps -2.28
GGUACCAAUUGAAGAUAUATT against Ncoa7 2.2

z-score, inactive:
GGAAGAUGUUAAGAGUUACTT against Slc1a3 -0.865
GCCAUGAAUCCUAUCCGCATT against Ephb3 -0.967
AACGUAAUUAGCGUGAAUUTT against Cyp2j11 0.337
CCGUGUCUUAGGUGAUCACTT against H2-DMb1 0.391
GCACUUUGUGCUAGAUGAATT against Ddx39a -0.688
CCAUCGUCCAAAGUACAUGTT against Rbp4 -1.39
GCUAGAUUUCUACUGUGUCTT against Mindy1 0.527
CCCAGGAAGCCUUUGAUCUTT against Gmnn 0.263
GGUUUUUCUGUCAAGUGCUTT against Lgr5 -0.303
GCAUGUUCGCACGUGUCAATT against 5330439B14Rik -1.05
GGCUCAGUAAGGACUCUGATT against Tac2 1.24
GGCUUUAAUCCUAACCCUATT against Zfp3 -0.658
GGGCUUUGAUCAGUUCUACTT against Hoxd11 1.88
CGUGUCUGAAGGACUACAATT against 1700052K11Rik 0.0454
GGAUAAGAGACAAUGAAUUTT against Fut7 -1.19
GCUAUAGAUUGGCUUUAUGTT against Depdc1a 0.727
GGGACACAGCUAAAAGCUUTT against Fam20b 0.146
GGUCUUGCAUGUCUCUGAGTT against Lrrc47 -1.45
GAUUUUUCAAAUCUUUGGCTT against Plac8 -1.52
GGUACAAAUGCAUUGAGAGTT against Fcamr -1.3
GGGAUGGAGGAGGAGCUUATT against Bad 0.86
GGAGAUAACACCGUUACUUTT against Olfr769 0.766
CCUGCAAAUGAUACCACCGTT against Olfr734 -0.402
GGUAGCGAUGUUUUCUUAUTT against Nt5dc3 1.66
GCCCUGGCAUGCUAACAAATT against Prpf3 -0.749
